Where “and” joins values, the source holds several entries; their conditions need not be identical. Equal entries are not always repeated. Inconclusive results are not listed. Values without a mark were called inactive. Calls of active or inactive are those of the source. Calls come from the whole dose curve; as a rule, active = well fitted inhibition curve with a large enough effect in the repeat runs; inconclusive = weak or mixed curves; inactive = no such curve, though single readings can be large or run the other way.
% is set by controls: 0 for no effect and ±100 for the full control effect; potency is the fitted concentration of half-maximal effect.

A short description of the assay: qHTS assay to identify small molecule antagonists of the estrogen related receptor (ERR) signaling pathway from Tox21 library (AID 1224848). Note: nearly all actives have a fitted effect of over 50% in size. The settings on record: ERR reporter cell line, luciferase antagonist mode, 18 h; series mostly up to 92.4 µM; activity, negative = inhibition: at the top concentration. From the text: U.S. Tox21 Program National Center for Advancing Translational Sciences [NCATS] NIH Chemical Genomics Center [NCGC] U.S. Environmental Protection Agency [EPA] National Institutes of Environmental Health Sciences [NIEHS] National Toxicology Program [NTP] U.S. Food and Drug Administration [FDA] Tox21 Assay Overview: Estrogen related receptors (ERRs), the first orphan nuclear receptors discovered, play an important role in the control of cellular energy metabolism. ERRs are required for high-energy production in response to the environmental challenges. ERR-alpha was also identified as an adverse marker for breast cancer progression; ERR-alpha-positive tumors have a poor prognosis. To screen and to identify environmental compounds that perturb the ERR signaling pathways could provide valuable information for potential therapeutic or preventive measures in the treatment of metabolic disease. For identifying ERR antagonists, ERR cell line (provided by NTP) has been used to screen Tox21 10K library.
Tox21 Assay Protocol Summary: The ERR cells were dispensed at 2,000 cells/5 ul/well in 1536-well white plates using a Multidrop dispenser. After the assay plates were incubated at a 37 C/5% CO2 incubator for 6 hours, 23 nL of compounds dissolved in DMSO, positive and negative controls or DMSO only was transferred to the assay plate by a pin tool. The plates were incubated at 37 C for 18 hours. 4 ul/well of One-Glo reagent was added into the assay plates using a Flying Reagent Dispenser. After 30-minute incubation at room temperature, the luminescence intensity in the plates was measured using a ViewLux plate reader.
For orientation: Quantitative high-throughput screening tests each substance at several concentrations.
In the case of `CNC(=O)Oc1cc(C)cc(C(C)C)c1`, the “activity, negative = inhibition” value is 13.7%.

Consider `O=[N+]([O-])c1ccc(Cl)c(Cl)c1Cl`, for which the “activity, negative = inhibition” value was -15.9%.

In the case of `CCC[CH2][Sn]([CH2]CCC)([CH2]CCC)[CH2]CCC`, the Potency is 13.7 µM (active).

With `Oc1ccc2[nH]cc(CCCCN3CC=C(c4ccccc4)CC3)c2c1`, the Potency was 29.8 µM (active).

On to `CCNS(=O)(=O)C(F)(F)C(F)(F)C(F)(F)C(F)(F)C(F)(F)C(F)(F)C(F)(F)C(F)(F)F`, for which the “activity, negative = inhibition” value is -15.4%.

Regarding `CC(Cc1ccc(OCC(=O)O)cc1)NCC(O)c1csc(C(F)(F)F)n1` (stereo not given), the “activity, negative = inhibition” value was 21.9%.

As to `N#Cc1sc2c(=O)c3ccccc3c(=O)c=2sc1C#N`, the Potency was 61.1 µM (active).

`BrCC(Br)(Br)Br`: the “activity, negative = inhibition” value was 24%.

`CNC(=O)/C=C(\C)OP(=O)(OC)OC`: the “activity, negative = inhibition” value is 2.21%.

`Cc1cc2c3c(c1)C(c1ccccc1)=N[C@@H](NC(=O)c1ccncc1)C(=O)N3CC2`: the “activity, negative = inhibition” value is -24.1%.

In the case of `O=C(Nc1ccc(F)cc1F)c1cccnc1Oc1cccc(C(F)(F)F)c1`, the “activity, negative = inhibition” value is 8.71%.

`O=c1c2ccccc2c(=O)c2c1cc(Cl)c1[nH]c3c([nH]c12)c(Cl)cc1c(=O)c2ccccc2c(=O)c13`: the “activity, negative = inhibition” value is -25.6%.

Turning to `C[C@@H]1CC2=CC(=O)CC[C@@H]2[C@H]2CC[C@@]3(C)[C@@H](CC[C@]3(C)O)[C@@H]21`, the Potency is 23.7 µM (active).

In the case of `CN1CCc2cc(Cl)c(O)cc2[C@H]2c3ccccc3CC[C@@H]21`, the “activity, negative = inhibition” value was 1.83% [at 42.5 µM].

Turning to `COP(=O)(OC)O/C(=C\Cl)c1cc(Cl)c(Cl)cc1Cl`, the Potency was 21.7 µM (active).

On to `COc1cnc(OC)n2nc(NS(=O)(=O)c3c(OCC(F)F)cccc3C(F)(F)F)nc12`, for which the “activity, negative = inhibition” value is 0.21%.

In the case of `O=NN(CCO)CCO`, the “activity, negative = inhibition” value was 2.45%.

As to `CCCCON=O`, the “activity, negative = inhibition” value was -9.25%.

For `CC(C)(C)c1ccc(OP(=O)(Oc2ccccc2)Oc2ccccc2)cc1`, the Potency is 61.5 µM (active).

For `CC(=O)[O][Pb]([c]1ccccc1)([c]1ccccc1)[c]1ccccc1`, the Potency is 0.545 µM (active).

As for `CCC1COC(Cn2cncn2)(c2ccc(Cl)cc2Cl)O1` (stereo not given), the Potency is 61.1 µM (active).

On to `Fc1ccc(C(OCCN2CCN(CCCc3ccccc3)CC2)c2ccc(F)cc2)cc1`, for which the Potency was 6.68 µM (active).

In the case of `O=C1C(Cl)=C(Cl)C(=O)C(Cl)=C1Cl`, the Potency was 24.3 µM (active).

For the compound `O=c1[nH]c2cc(Cl)ccc2n1C1CCNCC1`, the “activity, negative = inhibition” value was 0.0862% [at 42.5 µM].

On to `CCOP(=S)(NC(C)C)Oc1ccccc1C(=O)OC(C)C` (stereo not given), for which the Potency is 30.6 µM (active).

For the compound `O=C1C[C@@H]2OCC=C3CN4CC[C@]56c7ccccc7N1[C@H]5[C@H]2[C@H]3C[C@H]46`, the “activity, negative = inhibition” value was -2.8% [at 42.5 µM].

In the case of `CCCCCON=O`, the “activity, negative = inhibition” value is -10.5%.

Take `O=C1C2(Cl)C3(Cl)C4(Cl)C(Cl)(Cl)C5(Cl)C3(Cl)C1(Cl)C5(Cl)C24Cl` (stereo not given): the Potency is 26.9 µM (active) and 58.5 µM (active).

For the compound `O=C(CCCCl)c1ccc(F)cc1`, the “activity, negative = inhibition” value was 13.6% [at 42.5 µM].

In the case of `C=C(C)C(=O)[O][Sn]([CH2]CCC)([CH2]CCC)[CH2]CCC`, the Potency is 0.486 µM (active).

As for `O=Cc1ccccc1`, the “activity, negative = inhibition” value is 11.2%.

In the case of `CCC(OC(C)=O)C(CC(C)NC)(c1ccccc1)c1ccccc1` (stereo not given), the Potency is 69.2 µM (active).

In the case of `Cc1cc(C2CC2)nc(Nc2ccccc2)n1`, the “activity, negative = inhibition” value is 12.5%.

As for `C#CC1(O)CCCCC1`, the “activity, negative = inhibition” value is 1.71%.

Regarding `CCN1CCC2(CC1)COc1cc3c(cc12)N(C(=O)c1ccc(-c2ccc(-c4nnc(C)o4)cc2C)cc1)CC3`, the Potency is 10 µM (active).

For `Oc1cc(Cl)cc(Cl)c1`, the Potency was 61.8 µM (active).

Turning to `Nc1cc(Cl)ccc1Cl`, the “activity, negative = inhibition” value was -0.251%.

Turning to `Nc1ccc(Cl)cc1C(=O)c1ccccc1F`, the “activity, negative = inhibition” value was 12.1% [at 42.5 µM].

Turning to `CCOC(=O)CCN(SN(C)C(=O)Oc1cccc2c1OC(C)(C)C2)C(C)C`, the Potency is 61.1 µM (active).

`CCc1cccc(C)c1N(C(=O)CCl)[C@@H](C)COC`: the Potency is 61.1 µM (active).

The values are drawn from PubChem BioAssay (Tox21).
